Assay results as given in PubChem BioAssay (NCATS).
“And” between values parts separate entries of the source, which are not always exact repeats. Equal entries are not always repeated. Records with an inconclusive call do not appear. Where a call stands in place of a potency, no number is given. The source made the active and inactive calls. Calls come from the whole dose curve; as a rule, active = well fitted curve in the direction sought with a large enough effect; inconclusive = small, poorly fitted or top-dose-only effect, or another doubt; inactive = no such curve, though single readings can be large; an effect the other way counts as inactive or inconclusive.

Legend:
[1] = NS1 protein of Zika virus - qHTS assay to identify small molecule inhibitors in human HEK 293 cells (AID 1347053); note: nearly all actives have a fitted effect of over 55% in size
How it was run: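 Readout was TR-FRET using paired anti-NS1 antibodies after 24 h infection of HEK 293 cells with ZIKV MR766 (MOI = 0.5). Compound preceded virus by 1 h; reduced signal reflects lower NS1 expression.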

[2] = qHTS of pediatric cancer cell lines to identify multiple opportunities for drug repurposing: Primary screen for TC32 cells (AID 1347089); note: nearly all actives have a fitted effect of over 60% in size
How it was run: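 Luminescent CellTiter-Glo read-out of metabolically active TC32 cells after 48 h compound exposure. Primary: MIPE 11-point, 0.78 nM–46 µM; NPC 8-point, 0.59 nM–46 µM. Confirmatory: 11-point dilutions.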

[3] = qHTS of pediatric cancer cell lines to identify multiple opportunities for drug repurposing: Primary screen for DAOY cells (AID 1347090); note: nearly all actives have a fitted effect of over 55% in size
How it was run: (§1)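 Cell viability, CellTiter-Glo luminescence; 500-1,000 cells/well, 8- or 11-point titration, 48 h compound exposure at 37 degrees C, 5% CO2. Controls: DMSO neutral, bortezomib 2.3 µM final as positive.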

[4] = qHTS of pediatric cancer cell lines to identify multiple opportunities for drug repurposing: Primary screen for SJ-GBM2 cells (AID 1347091)
How it was run: as §1

[5] = qHTS of pediatric cancer cell lines to identify multiple opportunities for drug repurposing: Primary screen for A673 cells (AID 1347092); note: nearly all actives have a fitted effect of over 45% in size
How it was run: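 A673 cells (500-1,000 cells/well in growth media) were pre-incubated 5 h at 37 degrees C, then exposed to compounds for 48 h. Viability was read as CellTiter-Glo luminescence; concentration-response curves came directly from the primary screen.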

[6] = qHTS of pediatric cancer cell lines to identify multiple opportunities for drug repurposing: Primary screen for SK-N-MC cells (AID 1347093)
How it was run: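 Metabolically active cells were quantified by ATP-dependent luminescence (CellTiter-Glo, 15 min at room temperature) following 48 h treatment. Cells had been plated at 500-1,000 per well and settled for 5 h beforehand.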

[7] = qHTS of pediatric cancer cell lines to identify multiple opportunities for drug repurposing: Primary screen for NB-EBc1 cells (AID 1347095)
How it was run: (§2)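 Cells seeded at 500-1,000 cells/well in growth media, rested 5 hours at 37 degrees C, 5% CO2, then dosed; MIPE compounds at 11-point (from 0.78 nM) and NPC at 8-point (from 0.59 nM) final concentrations. Viability by CellTiter-Glo luminescence after 48 hours.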

[8] = qHTS of pediatric cancer cell lines to identify multiple opportunities for drug repurposing: Primary screen for U-2 OS cells (AID 1347096); note: nearly all actives have a fitted effect of over 50% in size
How it was run: (§3)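 Cells (500-1,000/well) rested 5 h, then received compounds for 48 h; metabolically active cells were measured by CellTiter-Glo luminescence. Final concentrations spanned up to 46 µM (MIPE, 11-point) or 0.59 nM-46 µM (NPC, 8-point) in primary screens, 11-point in follow-ups.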

[9] = qHTS of pediatric cancer cell lines to identify multiple opportunities for drug repurposing: Primary screen for SK-N-SH cells (AID 1347098); note: nearly all actives have a fitted effect of over 65% in size
How it was run: as §3

[10] = qHTS of pediatric cancer cell lines to identify multiple opportunities for drug repurposing: Primary screen for NB1643 cells (AID 1347099); note: nearly all actives have a fitted effect of over 50% in size
How it was run: as §2

[11] = qHTS of pediatric cancer cell lines to identify multiple opportunities for drug repurposing: Primary screen for LAN-5 cells (AID 1347100)
How it was run: as §3

[12] = qHTS of pediatric cancer cell lines to identify multiple opportunities for drug repurposing: Primary screen for Rh18 cells (AID 1347102); note: nearly all actives have a fitted effect of over 65% in size
How it was run: as §3

[13] = qHTS of pediatric cancer cell lines to identify multiple opportunities for drug repurposing: Primary screen for RD cells (AID 1347104); note: nearly all actives have a fitted effect of over 55% in size
How it was run: as §2

[14] = qHTS of pediatric cancer cell lines to identify multiple opportunities for drug repurposing: Primary screen for MG 63 (6-TG R) cells (AID 1347105); note: nearly all actives have a fitted effect of over 50% in size
How it was run: as §2

[15] = qHTS of pediatric cancer cell lines to identify multiple opportunities for drug repurposing: Primary screen for BT-37 cells (AID 1347094)
How it was run: as §2

[16] = qHTS of pediatric cancer cell lines to identify multiple opportunities for drug repurposing: Primary screen for OHS-50 cells (AID 1347103); note: nearly all actives have a fitted effect of over 40% in size
How it was run: as §3

[17] = qHTS of pediatric cancer cell lines to identify multiple opportunities for drug repurposing: Primary screen for Saos-2 cells (AID 1347097); note: nearly all actives have a fitted effect of over 40% in size
How it was run: as §2

[18] = qHTS of pediatric cancer cell lines to identify multiple opportunities for drug repurposing: Primary screen for BT-12 cells (AID 1347101); note: nearly all actives have a fitted effect of over 25% in size
How it was run: as §3
Potency is the fitted concentration of half-maximal effect.

Structure (SMILES) | Potency [1] | Potency [2] | Potency [3] | Potency [4] | Potency [5] | Potency [6] | Potency [7] | Potency [8] | Potency [9] | Potency [10] | Potency [11] | Potency [12] | Potency [13] | Potency [14] | Potency [15] | Potency [16] | Potency [17] | Potency [18]
N#CC1(c2ccc(NC(=O)c3cccnc3NCc3ccncc3)cc2)CCCC1 | inactive | inactive | inactive | inactive | inactive | inactive | inactive | inactive | inactive | inactive | inactive | inactive | inactive | inactive |  |  |  | 
O=C(CCN1CCN(C(=O)OCc2cc(Cl)cc(Cl)c2)CC1)c1ccc2[nH]c(=O)oc2c1 | inactive | inactive | inactive | inactive |  | inactive | inactive | inactive |  |  | inactive |  | inactive | inactive | inactive | inactive |  | 
O=C(N[C@@H](c1ccccc1)[C@@H]1CCCCN1)c1cccc(C(F)(F)F)c1Cl | inactive | inactive | inactive | inactive |  | 20.9 µM (active) | 7430 nM (active) | inactive | 21500 nM (active) | inactive | 18700 nM (active) | inactive |  | inactive | 19.3 µM (active) |  | inactive | 
COc1ncc(-c2ccc3nccc(-c4ccnnc4)c3c2)cc1NS(=O)(=O)c1ccc(F)cc1F | 41.8 nM (active) | 2.6 nM (active) | 4.69 µM (active) | 1 nM (active) | 74.3 nM (active) | 0.001 µM (active) | 1 nM (active) | 7430 nM (active) | 1520 nM (active) | 66.2 nM (active) | 105 nM (active) | 37.2 nM (active) | 372 nM (active) |  | 0.0611 µM (active) | 1 nM (active) |  | 
COc1ccc(-c2coc3cc(O)cc(O)c3c2=O)cc1 | inactive | inactive | inactive | inactive |  | 10.5 µM (active) | inactive | inactive | 24100 nM (active) |  | inactive | inactive | inactive | inactive | inactive |  |  | inactive
O=C(NC1CCOCC1)c1ccc(-c2cc(-c3cn[nH]c3-c3ccccn3)ccn2)cc1 | inactive | inactive | inactive | inactive |  | inactive | inactive | inactive | inactive | inactive | inactive | inactive | inactive | inactive | inactive | inactive | inactive | 
Cc1ccc(C(=O)Nc2cccc(C(F)(F)F)c2)cc1Nc1nc(-c2cccnc2)nc2c1cnn2C | 14800 nM (active) | inactive | 14.8 µM (active) | 7430 nM (active) | 9350 nM (active) | 9.35 µM (active) | 8330 nM (active) | inactive | inactive | 7430 nM (active) |  |  | 14800 nM (active) |  | 24.3 µM (active) | 21700 nM (active) |  | 24.3 µM (active)
CCCCCCCCCCCC1=C(O)C(=O)C=C(O)C1=O | inactive | inactive | 0.935 µM (active) | 33.2 nM (active) |  | 0.0935 µM (active) | 469 nM (active) | inactive |  |  | 16.6 nM (active) | inactive |  | 2960 nM (active) | 0.0243 µM (active) | 19.3 nM (active) | 37.2 nM (active) | 0.0432 µM (active)
O=C(O)c1cc(O)c2c(c1)C(=O)c1cccc(O)c1C2=O | inactive | inactive | inactive | inactive |  | 19.1 µM (active) | 38200 nM (active) | inactive | inactive |  | inactive | inactive | inactive |  | inactive | inactive |  | inactive
CN(C)CCC=C1c2ccccc2COc2ccc(CC(=O)O)cc21 | inactive | inactive | inactive | inactive |  |  | inactive | inactive |  |  | inactive | inactive |  |  | inactive | inactive | inactive | 
Cc1ccccc1C(C(=O)NC1CCCCC1)N(C(=O)Cn1ccnc1C)c1cccc(F)c1 (stereo unspecified) | inactive | inactive | inactive | inactive | inactive | 23.5 µM (active) |  | inactive | inactive |  | inactive | inactive |  | inactive | inactive |  |  | inactive
CN(C)c1cc(NC(=O)CNC(C)(C)C)c(O)c2c1C[C@@H]1C[C@H]3[C@H](N(C)C)C(=O)C(C(N)=O)=C(O)[C@@]3(O)C(=O)C1=C2O | inactive | inactive | inactive | inactive |  | inactive | inactive | inactive | inactive |  |  |  | inactive | inactive | inactive | inactive | inactive | inactive
Nc1ncnc2c1ncn2[C@@H]1O[C@@H](CO)[C@H](O)[C@H]1O | inactive | inactive | inactive | inactive |  | inactive | inactive | inactive | inactive | inactive | inactive | inactive | inactive | inactive | inactive | inactive |  | inactive
O=C(OCC#CCSc1nnc(-c2cccc3ccccc23)o1)c1cc2ccccc2s1 | inactive | inactive | inactive | inactive | inactive | inactive |  | inactive |  | inactive | inactive | inactive | inactive | inactive | inactive | inactive | inactive | 
CC[C@]1(O)C[C@@H]2CN(CCc3c([nH]c4ccccc34)[C@@](C(=O)OC)(c3cc4c(cc3OC)N(C)[C@H]3[C@@](O)(C(=O)OC)[C@H](OC(C)=O)[C@]5(CC)C=CCN6CC[C@]43[C@@H]65)C2)C1 | inactive | 118 nM (active) and 592 nM (active) | 26.6 nM (active) and 133 nM (active) | 75 nM (active) |  | 33.5 nM (active) and 106 nM (active) | 188 nM (active) |  |  | 1330 nM (active) | 133 nM (active) |  | 21.1 nM (active) and 211 nM (active) |  | 43.7 nM (active) and 174 nM (active) | 30.9 nM (active) and 138 nM (active) | 42.2 nM (active) and 168 nM (active) | 43.7 nM (active) and 347 nM (active)
Cn1cc(C=C2C(=O)Nc3cccnc32)c2ccccc21 | inactive | inactive | inactive | inactive |  |  | inactive | inactive | inactive | inactive | inactive | inactive |  |  | inactive |  | inactive | 
